From the supplement of paper PMC10477191 come the findings set out here.

± gives the standard deviation of the averaged measurements.

The test concerns Drosophila ezoana antennal basiconic sensillum ab8. Nature of the test: odor-evoked OSN spike response (post minus pre-stimulus); higher = stronger neuronal excitation. Particulars: odor dilution: 10^-4. On the procedure:
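Single sensillum recordings from antennal basiconic sensilla of D. ezoana. A 500 ms pulse of odorant (10^-4 in mineral oil or DMSO) was delivered; the response is the change in action potential frequency between the 1 s pre- and post-stimulus windows (spikes/s).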
For the compound `CC(C)=O` [acetone], the “odor-evoked OSN spike response” value turned out to be 66.9 ± 31 spikes/s.
